In the supplement of paper PMC6555819:

Assays:
Assay in all cases: PBM binding z-score (relative to random genomic background probes); higher = stronger binding; sequences stand for … in GC…GCGATTGACAGCGTAGAATGAAGG
[1] = system: PPARg:RXRa DBDmut IVT, anti-RXR (DBD mutation: RXRa K156A/R161A, NR concentration 270 nM, RXRa partner concentration 90 nM)
In short: (§1)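 Binding z-scores take random background probes as their reference. They come from custom Agilent 4×180K protein-binding microarrays incubated 1 h with ligand-free nuclear receptor dimers, with antibodies against each partner (one per run) detecting binding. Scanned fluorescence was regression-normalized.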

[2] = system: PPARg:RXRa IVT, anti-PPARg (NR concentration 270 nM, RXRa partner concentration 90 nM)
In short: as §1

[3] = system: PPARg DBDmut:RXRa IVT, anti-PPARg (DBD mutation: PPARg1 K132A/R137A, NR concentration 270 nM, RXRa partner concentration 90 nM)
In short: as §1

[4] = system: PPARg DBDmut IVT, anti-PPARg (DBD mutation: PPARg1 K132A/R137A, NR concentration 270 nM)
In short: as §1

[5] = system: PPARg homodimer (NR concentration 180 nM)
In short: as §1

[6] = system: PXR:RXRa (NR concentration 270 nM, RXRa partner concentration 90 nM)
In short: as §1

[7] = system: PXR homodimer (NR concentration 270 nM)
In short: as §1

[8] = system: RARa:RXR (NR concentration 270 nM, RXRa partner concentration 90 nM)
In short: as §1

[9] = system: RARa homodimer (NR concentration 270 nM)
In short: as §1

[10] = system: RARb:RXRa (NR concentration 270 nM, RXRa partner concentration 90 nM)
In short: as §1

[11] = system: RARb homodimer (NR concentration 270 nM)
In short: as §1

[12] = system: RARg:RXRa (NR concentration 270 nM, RXRa partner concentration 90 nM)
In short: as §1

[13] = system: RARg homodimer (NR concentration 270 nM)
In short: as §1

[14] = system: RXRa DBDmut IVT, anti-RXR (DBD mutation: RXRa K156A/R161A, NR concentration 90 nM)
In short: as §1

[15] = system: RXRa homodimer (NR concentration 180 nM)
In short: as §1

[16] = system: THRa:RXRa (NR concentration 90 nM, RXRa partner concentration 90 nM)
In short: as §1

[17] = system: THRa homodimer (NR concentration 90 nM)
In short: as §1

[18] = system: VDR:RXRa (NR concentration 270 nM, RXRa partner concentration 90 nM)
In short: as §1

[19] = system: VDR homodimer (NR concentration 270 nM)
In short: as §1

| Sequence | PBM binding z-score [1] | PBM binding z-score [2] | PBM binding z-score [3] | PBM binding z-score [4] | PBM binding z-score [5] | PBM binding z-score [6] | PBM binding z-score [7] | PBM binding z-score [8] | PBM binding z-score [9] | PBM binding z-score [10] | PBM binding z-score [11] | PBM binding z-score [12] | PBM binding z-score [13] | PBM binding z-score [14] | PBM binding z-score [15] | PBM binding z-score [16] | PBM binding z-score [17] | PBM binding z-score [18] | PBM binding z-score [19] |
| --- | --- | --- | --- | --- | --- | --- | --- | --- | --- | --- | --- | --- | --- | --- | --- | --- | --- | --- | --- |
| TCTTATAGGTAAACAGGTGAAAGTCCGTAAGTTA | 4.87 | 4.49 | 1.36 | 1.34 | 1.19 | 0.753 | 0.655 | 0.981 | 0.803 | 0.791 | 0.802 | 0.615 | 0.392 | 1.1 | 0.864 | 0.793 | 0.397 | 1.17 | 0.462 |
| ACTATTAGGTGAGACGAGGGCAACCGATAGGTTG | 4.85 | 3.95 | 1.23 | 0.854 | 1.46 | 2.81 | 0.453 | 1.39 | 0.564 | 1.64 | 1.7 | 1.03 | 1.43 | 0.288 | 0.97 | 3.84 | 0.802 | 1.77 | 1.07 |
| TCTAGCAGGCCAGAGGGTCACTTAAGAGGTACGG | 0.598 | 0.688 | -0.762 | -0.435 | 0.442 | 1.35 | -0.462 | 2.27 | -0.441 | 2.19 | 2.71 | 2.39 | 2.2 | 0.154 | 2.36 | 1.53 | -0.266 | 1.26 | 0.361 |
| TCGAGTAGGTTACCTATGGGGCATTCAGCTTTCT | 2.71 | 2.51 | -0.176 | -0.57 | -0.445 | 0.0182 | -0.655 | 0.469 | -0.643 | 0.753 | 0.279 | 1.39 | 0.398 | 0.211 | 0.571 | 0.16 | -0.89 | -0.0814 | -0.367 |
| AGGATGAGGTTATACGTAGATCAGGGAAGAAAGT | 0.241 | 0.698 | 1.41 | 0.577 | 1.34 | 1.6 | 1.47 | 1.71 | 1.01 | 1.77 | 1.66 | 1.85 | 1.16 | 1.66 | 2.27 | 2.39 | 1.27 | 1.66 | 1.08 |
| ATCTCTAGGTAAAGATCGTTCAGTGAATGCAAAT | 2.03 | 1.66 | 1.31 | 0.707 | 0.555 | -0.16 | 0.0441 | 0.0862 | 0.49 | -0.0299 | 0.111 | 0.0557 | 0.231 | -0.238 | -0.178 | 0.22 | -0.0507 | 0.221 | 0.139 |
| GCGACTGGGGCAAAGCAGGTTTCCATAAGGTTGG | 4.2 | 3.02 | -0.184 | -0.615 | -0.0282 | -0.473 | -0.449 | -0.165 | -0.557 | 0.376 | -0.0206 | -0.174 | -0.133 | 0.157 | -0.342 | 1.21 | -0.028 | -0.475 | -0.34 |
| ACTATTAGTTGACATAGGGCAACCGATACGACGC | 0.444 | 0.742 | 1.27 | 1.22 | 0.811 | 0.547 | 0.504 | 0.635 | 0.879 | 1.19 | 1.24 | 0.928 | 1.29 | 0.826 | 0.903 | 1.25 | 0.125 | 0.569 | 0.399 |
| AGAACGAGGGCAATGAGGTGATAGCACGGGTGGC | 3.36 | 3.33 | 0.776 | 0.448 | 0.588 | 1.06 | 0.905 | 0.818 | 0.144 | 2.13 | 1.58 | 1.49 | 1.52 | 1.37 | 1.04 | 2.46 | 0.988 | 3.78 | 1.57 |
| CAAACTCGGTCAAAGGTCAAAGTCGAGCCAACCA | 5.71 | 7.61 | 1.95 | 3.41 | 6.43 | 6.69 | 2.5 | 8.37 | 3.33 | 5.43 | 5.08 | 8.4 | 6.7 | 2.48 | 9.27 | 4.33 | 1.31 | 6.22 | 3.31 |
| GCTGCTAGGTCAACTGATGCTCAGCTAAAGCTCG | 4.93 | 3.92 | -0.517 | -0.991 | 1.02 | 1.26 | -0.735 | 2.18 | -0.0559 | 4.27 | 3.18 | 4.37 | 5.36 | 1.64 | 2.89 | 2.89 | 0.915 | 1.38 | -0.0358 |
| AGGACGAGGGCACGCTGAGTTGATAGCAGAGTAG | 2.52 | 2.08 | -0.0685 | -0.533 | 0.511 | 1.31 | 0.265 | 0.618 | -0.58 | 2.68 | 1.36 | 1.76 | 2.67 | 2.23 | 1.51 | 1.88 | 0.162 | 2.09 | 1.51 |
| GCTAGTTGGTCGGTAAAAGGTCACACACCGGTCG | 0.248 | 3.4 | 0.279 | 0.356 | 3.46 | 4.78 | 1.24 | 5.17 | 1.42 | 4.08 | 4.97 | 5.3 | 4.72 | 0.311 | 5.42 | 3.47 | 1.92 | 3.89 | 1.59 |
| AGAACGAGGGCAATGAGTTGTTAGCACGGGTGGC | 3.51 | 2.66 | 0.326 | -0.308 | -0.355 | 0.859 | 1.26 | 0.0367 | -0.253 | 2.13 | 0.552 | 0.787 | 1.3 | 1.76 | 0.588 | 0.64 | -0.39 | 4.09 | 2.19 |
| ATCTCTAGGGAAAGATAGTTCAGTGAATGCAAAT | 0.0889 | 0.274 | 0.441 | 0.248 | 0.581 | 0.457 | 0.536 | 0.402 | 0.55 | 0.406 | 0.675 | 0.502 | 0.656 | 0.0504 | 0.0958 | 0.201 | -0.33 | 0.156 | 0.635 |
